From PubChem BioAssay
aSyn yeast inh: inhibitors of alpha-synuclein toxicity in yeast. AID 652106. Potency, µM (titrated, usually from 46.1 µM), inactives show top-dose growth rescue (activation), hits mostly activators. Yeast expressing alpha-synuclein, growth rescue, BacTiter-Glo, 24 h. hit rate 0.14% among 370,000; also: % of control where 0% means no effect; nearly all actives have a fitted effect of over 65% in size
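Readout is rescue of growth in alpha-synuclein-expressing yeast, so inhibitors of toxicity appear as activators. Growth after 24 hr at 30 deg C in galactose medium is quantified by luminescence.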
MBNL1 CUG block: blocks human MBNL1 binding to CUG repeat RNA. Q9NR56. TR-FRET MBNL1-His/biotin-(CUG)12 binding, 665/545 ratio. hit rate 0.036% among 280,000. Potency, µM (highest dose often 57.5 µM), for the others: at the highest dose activity change, negative = inhibition, usual class: inhibitors; active = well fitted inhibition curve with a large enough effect in the signal ratio, with a control signal flat, not every such curve was filed as active; inconclusive = small, poorly fitted or top-dose-only effect, or effect the other way, or a change in a side signal; inactive = no such curve, though single readings can be large or run the other way; the % refers to the signal ratio; also: % is scaled to controls: 0 for no effect and ±100 for the full control effect
Target sequence (Q9NR56 whole entry, looked up): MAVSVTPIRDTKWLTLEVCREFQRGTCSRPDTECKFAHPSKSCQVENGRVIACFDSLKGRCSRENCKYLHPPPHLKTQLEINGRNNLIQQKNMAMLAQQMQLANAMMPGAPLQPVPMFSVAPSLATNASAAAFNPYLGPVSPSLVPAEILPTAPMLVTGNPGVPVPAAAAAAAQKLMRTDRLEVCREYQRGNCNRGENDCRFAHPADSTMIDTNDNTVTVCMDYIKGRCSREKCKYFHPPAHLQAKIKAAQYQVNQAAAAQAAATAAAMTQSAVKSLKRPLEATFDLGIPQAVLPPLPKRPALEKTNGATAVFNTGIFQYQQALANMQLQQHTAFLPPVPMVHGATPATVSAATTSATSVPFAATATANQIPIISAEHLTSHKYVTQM
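Compound titration spanned 92 nM–58 uM against the MBNL1-His/biotin-(CUG)12 complex. After 60 min at room temperature with 5 nM streptavidin-XL665 and 0.055 ng/ul terbium anti-His, ratiometric 665/545 nm emission (Ex 340 nm) normalized to controls.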
GRP78 ERSR act: inducers of ER stress response in human glioma cells; U87-MG GRP78 promoter luciferase reporter, 16 h; Potency, µM, without a hit: at the highest dose activation, hits mostly activators; hit rate 0.02% among 420,000; AID 602332; also: series mostly up to about 76 µM; % of control where 0% means no effect; nearly all actives have a fitted effect of over 35% in size
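Stably transfected U87-MG glioma cells carrying a GRP78-based luciferase sensor; 16 h compound incubation. Luminescence end-point read 10 min after Bright-Glo addition at room temperature.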
FUS suppressor: rescues growth of FUS-expressing yeast. S. cerevisiae FUS-expressing, growth rescue, OD600, 24 h. Potency, µM (highest dose often 76.6 µM), usual class: activators. hit rate 0.24% among 390,000;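 also: plate controls were DMSO vehicle for no effect and reference control for full effect; nearly all actives have a fitted effect of over 55% in size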
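Compound concentration series was pinned onto galactose-induced FUS-expressing yeast seeded at OD 0.005. Plates sat 24hr at 30C; absorbance at 600 nm gave growth. DMSO served as background control.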
TDP-43 yeast inh: rescues yeast growth from TDP-43 toxicity; TDP-43 expressing yeast growth rescue, BacTiter-Glo, 24 h; Potency, µM (titrated, usually from 46.1 µM), for inactives: at the highest dose growth rescue (activation), hits mostly activators; hit rate 1.8% among 410,000; AID 652104; also: % of control where 0% means no effect; nearly all actives have a fitted effect of over 50% in size
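Yeast expressing TDP-43 (pregrown in raffinose, seeded at OD600=0.02 in galactose medium) exposed to compounds 24 hr at 30 deg C. Growth read by BacTiter-Glo luminescence; rescue of toxicity appears as increased signal.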
Abeta rescue: A-beta toxicity reversal in yeast | yeast expressing A-beta42, growth rescue, OD600, 48 h; response scale: 0% DMSO, 100% iron-clioquinol control | Potency, µM (titrated, usually from 46.1 µM), usual class: activators | hit rate 0.063% among 410,000 | AID 1347071; also: nearly all actives have a fitted effect of over 55% in size
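Yeast growth medium received pinned compounds, then yeast cells expressing toxic A-beta were added; plates incubated at 30 C for 48 hr. Growth read as absorbance at 600 nm, normalized to DMSO and equimolar FeCl3 plus clioquinol controls.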
An asterisk follows results filed as active; i = inactive; u = inconclusive; x = no result given; [ ] = another dose, or the depositor's remark. Hits are enriched below; roughly 2% of the tested compounds scored in any of these assays. Unless noted, calls follow the shape of the dose curve; as a rule, active = well fitted curve in the direction sought with a large enough effect; inconclusive = small, poorly fitted or top-dose-only effect, or another doubt; inactive = no such curve, though single readings can be large; an effect the other way counts as inactive or inconclusive. Potency is read from the fitted curve at half-maximal effect.

SMILES | aSyn yeast inh | MBNL1 CUG block | GRP78 ERSR act | FUS suppressor | TDP-43 yeast inh | Abeta rescue
COc1cc(/C=C\C(=O)OCn2nnc3ccccc3c2=O)cc(OC)c1OC | u | u | 5.4% | i | 20µM* | i
O/N=C/c1ccc(OCc2ccccc2)c(Cl)c1 | -5.3% | 0.6% | -3.1% | i | 22.4µM* | i
COc1ccc(/C=C/S(=O)(=O)NC2CCCC2)c(CNC(=O)OC(C)(C)C)c1 | x | x | x | i | x | x
CCCCN=C1NN=C(c2ccc(C)c(C)c2)CS1 | -3.2% | 1.5% | -1.6% | i | 14.1µM* | i
CS(=O)c1ccccc1-c1nc(-c2cccc(Cl)c2)no1 (configuration not stated) | 7.0% | 6.0% | 0.2% | i | 12.6µM* | i
COc1ccc(/C(N)=N/OC(=O)CCC2CCCC2)cc1OC | 0.9% | -2.2% | 5.2% | i | u | i
O=S(=O)(Nc1nc(SCc2ccc(Cl)cc2)n[nH]1)c1ccc(F)cc1 | 0.1% | -6.0% | -6.5% | i | 20µM* | u
CCCCOc1ccc(C(=O)Oc2cc(C)[nH]c(=O)c2[N+](=O)[O-])cc1 | -2.5% | -4.1% | -5.3% | i | 17.8µM* | i
N/C(=N\OC(=O)c1ccc(Cl)cc1Cl)c1cccnc1 | 3.6% | -6.1% | 2.0% | i | 12.6µM* | i
CCCn1nc(NC(=O)C(C)(C)C)c2cc3cc(OC)ccc3nc21 | 0.9% | 12.9% | 0.7% | u | 17.0% | i
Cc1cccc2cc(CN(C(=O)c3ccc(-c4ccc(F)cc4)cc3)C3CC3)c(N3CCC(O)CC3)nc12 | x | x | -2.5% | x | x | x
COc1ccc(S(=O)(=O)N(C)C[C@@H]2Oc3c(NC(=O)Nc4ccccc4)cccc3C(=O)N([C@@H](C)CO)C[C@H]2C)cc1 | x | x | x | 15.8µM* | x | x
O=C(NCC1CCOCC1)c1ccc(-c2ccc(F)c(F)c2)c2ccoc12 | 8.8% | x | -0.4% | i | 25.1µM* | i
CC(=O)c1ccc(C(=O)Nc2nnc(-c3ccc(Cl)cc3)o2)cc1 | 3.16µM* | -0.5% | -1.5% | i | 10µM* | 6.31µM*
O=C(Nc1ccc(Cl)cc1)C1Cc2c(-c3ccc(Cl)cc3)ccnc2O1 (configuration not stated) | -3.6% | x | -7.0% | i | 27.9% | i
CCNc1nc(-c2sc(NC(=O)C(C)(C)C)nc2C)c(-n2cc(-c3ccccc3)nn2)s1 | 0.9% | x | x | i | 28.2µM* | i
CC(Sc1ccc2ccccc2n1)C(=O)O (configuration not stated) | -17.5% | u | 1.0% | i | 11.2µM* | i
COc1ccc2c(c1)CCc1cc(C(=O)O)sc1-2 | 2.2% | 21.3% | -0.3% | i | u | i
O=C(CSc1ncnc2sc3c(c12)CCCC3)c1ccco1 | 5.4% | 9.1% | 4.5% | i | 10µM* | i
Oc1c(C(Nc2nc3ccccc3s2)c2ccco2)ccc2cccnc12 (configuration not stated) | -13.7% | 8.4% | -2.3% | x | 20µM* | i
N#Cc1ccccc1CSc1nnc(-c2ccncc2)o1 | -13.2% | -11.0% | 6.0% | u | 22.3% | i
COc1ccc(C#Cc2ccc3c(c2)O[C@H](CN(C)S(=O)(=O)c2ccccc2F)[C@H](C)CN([C@H](C)CO)S3(=O)=O)cc1 | -3.5% | x | 10.8% | 28.2µM* | 26.2% | i
CCCOc1ccc(CN(C(=O)c2nc(SC(C)C)ncc2Cl)C2CCS(=O)(=O)C2)cc1 (configuration not stated) | x | x | -3.4% | 35.5µM* | 15.7% | i
CC(=O)Nc1ccc(-c2csc(Nc3ccc(Cl)cn3)n2)cc1 | -17.3% | 11.9% | 5.9% | i | 9.1% | i
CCOc1cc(/C=N/NC(=O)CN2CCCCC2)ccc1OCc1ccc(Cl)cc1 | 9.0% | x | -1.3% | i | 6.5% | i
SMILES | aSyn yeast inh | MBNL1 CUG block | GRP78 ERSR act | FUS suppressor | TDP-43 yeast inh | Abeta rescue
O=C(Nc1cccc(C(F)(F)F)c1)c1cccc(C(=O)Nc2cccc(C(F)(F)F)c2)c1 | x | x | -2.5% | i | 8.4% | i
CCn1c(=O)n(CC(=O)N2CCOCC2)c(=O)c2ccccc21 | x | x | x | i | x | x
Cc1ccc(C2C=C(c3ccccc3OC(F)F)Nc3ncnn32)cc1 (configuration not stated) | 11.5% | 20.5% | -0.5% | x | 12.6µM* | i
Cc1nnc(SCc2ccc(Cl)c(Cl)c2)s1 | 5.7% | 9.5% | 7.5% | x | 12.6µM* | i
Cn1c(/C(C#N)=C/c2ccccc2Br)nc2ccccc21 | x | x | x | i | 11.2µM* | i
COc1cccc(Oc2cnc(N)nc2-c2ccc(OC)cc2O)c1 | 2.3% | -13.6% | -5.4% | i | 10µM* | i
Cc1ccnc2ccc(N)cc12 | x | x | -0.1% | x | x | x
COc1ccccc1NC(=O)Nc1nc(CC(=O)NCc2c(F)cccc2F)cs1 | -0.5% | x | 1.5% | i | 22.5% | i
COc1ccccc1C1CN(CCNC(=O)[C@@H]2CSC(=O)N2)Cc2ccccc2O1 (some centres not stated) | x | x | -3.7% | x | x | x
COC(=O)[C@@H]1CCCN1C(=O)c1c(OC)cc(=O)n2c1CCN(Cc1cc(OC)ccc1F)CC2 | x | x | -3.3% | x | x | x
COc1cccc(C2C=C(c3ccccc3)Nc3c(C(=O)Nc4ccccc4)cnn32)c1OC (configuration not stated) | x | x | -2.5% | i | 1.1% | i
CS(=O)(=O)N1CCN(/[N+]([O-])=N/Oc2ccc([N+](=O)[O-])cc2[N+](=O)[O-])CC1 | -45.8% | x | -11.6% | x | x | x
COC(=O)C1CCN(C(=O)CCn2nnc(-c3cccs3)n2)CC1 | x | x | x | i | x | x
COc1cc(=O)n2c(c1C(=O)NC(C)c1ccco1)CCN(Cc1ccnc3ccccc13)CC2 (configuration not stated) | x | x | -0.4% | x | x | x
COC(=O)[C@]12C[C@H](CC(=O)N3CCSCC3)C(=O)N(Cc3ccco3)C1=C[C@H](C(C)C)O[C@@H]2C1CC1 | x | x | x | i | x | x
COC(=O)[C@]12C[C@H](CC(=O)NCc3cccc(C(F)(F)F)c3)C(=O)N(Cc3ccc4c(c3)OCO4)C1=C[C@H](C(C)C)O[C@@H]2C1CC1 | x | x | x | 8.91µM* | x | x
CC1(OC(=O)C2CCCC2)C(=O)C=C2C=C(c3ccsc3)N(C3CCCCC3)C=C2C1=O (configuration not stated) | -16.1% | 15.4% | 0.2% | i | 10µM* | i
CC(=O)N/N=C/c1ccc([N+](=O)[O-])o1 | x | x | -11.3% | x | x | x
COc1ccccc1-c1nnc(-c2ccc(N3CCOCC3)cc2)o1 | 12.6% | 18.8% | 5.6% | i | 12.6µM* | i
COc1ccccc1N1CCN(c2ncnc3c2nc2n3CCCC2)CC1 | x | x | -2.0% | i | 35.5µM* | i
COCc1ccccc1C1=CC(=O)C[C@H](c2ccc(OC)cc2)C1 | 9.5% | x | -3.2% | i | 11.2µM* | i
CC(Sc1cnc2ccccc2n1)C(=O)O (configuration not stated) | -1.7% | u | -2.7% | i | -4.4% | i
CC(=O)Nc1cccc(-c2csc(Nc3cc(C)ccn3)n2)c1 | -19.9% | 14.7% | 6.5% | i | -3.0% | i
